Reference: PubChem BioAssay (NCI)
Several values for one entry are separate records, joined by “and”; a condition that tells them apart may be missing. Equal values may be shown once. This is part of a sample that, as a whole, favours compounds with a hit. Of some 83,000 tested, about 20% had one in any assay.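 Growth was measured after 48 h exposure to one concentration of compound in 96-well plates. Values under 10 count as active.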 Activity calls are given as the source filed them.

What was measured:
Assay in all cases: NCI-60 one-dose screen, 48 h (100 = growth as untreated, 0 = no growth, -100 = all killed)
NCI-H23 lung = tested on: NCI-H23 lung
NCI-H226 lung = tested on: NCI-H226 lung
NCI-H322M lung = tested on: NCI-H322M lung
HOP-62 NSCLC = tested on: HOP-62 NSCLC
NCI-H460 lung = tested on: NCI-H460 lung
HOP-92 NSCLC = tested on: HOP-92 NSCLC
NCI-H522 lung = tested on: NCI-H522 lung
A549/ATCC NSCLC = tested on: A549/ATCC NSCLC
786-0 renal = tested on: 786-0 renal
COLO 205 colon = conditions: 10 µM unless noted
DU-145 prostate = tested on: DU-145 prostate
K-562 leukemia = tested on: K-562 leukemia
MALME-3M melanoma = tested on: MALME-3M melanoma
MDA-MB-231 breast = tested on: MDA-MB-231 breast
RXF 393 renal = tested on: RXF 393 renal
SF-268 CNS = tested on: SF-268 CNS
SF-295 CNS = tested on: SF-295 CNS
SF-539 CNS = tested on: SF-539 CNS
UACC-257 melanoma = tested on: UACC-257 melanoma
M14 melanoma = conditions: 10 µM unless noted

Measured: growth

Clc1ccc(COC(Cn2ccnc2)c2ccc(Cl)cc2Cl)c(Cl)c1 (configuration not stated)
-1.54% (active) and 14.5% (inactive): HOP-92 NSCLC; 10 µM unless noted
inactive: NCI-H23 lung; 10 µM unless noted 40.6% and 25.2% | NCI-H226 lung; 10 µM unless noted 68.3% and 75.9% | NCI-H322M lung; 10 µM unless noted 94.1% and 85.6% | HOP-62 NSCLC; 10 µM unless noted 71.3% and 84.9% | NCI-H460 lung; 10 µM unless noted 56.8% and 55.9% | NCI-H522 lung; 10 µM unless noted 39% and 41.5% | A549/ATCC NSCLC; 10 µM unless noted 37.3% and 12.5% | 786-0 renal; 10 µM unless noted 48.9% and 49.6% | COLO 205 colon 57.2% and 57.9% | DU-145 prostate; 10 µM unless noted 76.8% and 69.8% | K-562 leukemia; 10 µM unless noted 25.5% and 13.7% | MALME-3M melanoma; 10 µM unless noted 56.1% and 75.3% | MDA-MB-231 breast; 10 µM unless noted 49.5% and 66.9% | RXF 393 renal; 10 µM unless noted 72.1% and 10.9% | SF-268 CNS; 10 µM unless noted 70.2% and 77.8% | SF-295 CNS; 10 µM unless noted 30.4% and 51.3% | SF-539 CNS; 10 µM unless noted 80.4% and 70.1% | UACC-257 melanoma; 10 µM unless noted 61.2% and 48% | M14 melanoma 29.2%

Cc1cc(N(CCCl)CCCl)ccc1/C=N\NC(=O)c1cccnc1
-36.1% (active) and 11.8% (inactive): NCI-H226 lung; 10 µM unless noted
inactive: NCI-H23 lung; 10 µM unless noted 66.1% and 73.8% | NCI-H322M lung; 10 µM unless noted 108% and 97.9% | HOP-62 NSCLC; 10 µM unless noted 80.4% and 87.5% | NCI-H460 lung; 10 µM unless noted 21.2% and 28.7% | HOP-92 NSCLC; 10 µM unless noted 88.9% and 94.3% | NCI-H522 lung; 10 µM unless noted 82.3% and 105% | A549/ATCC NSCLC; 10 µM unless noted 73.5% and 82.5% | 786-0 renal; 10 µM unless noted 81.1% and 84% | COLO 205 colon 94.1% and 102% | DU-145 prostate; 10 µM unless noted 75.6% and 75.4% | K-562 leukemia; 10 µM unless noted 85.2% and 91.8% | MALME-3M melanoma; 10 µM unless noted 107% | MDA-MB-231 breast; 10 µM unless noted 112% and 94.5% | RXF 393 renal; 10 µM unless noted 100% and 85.6% | SF-268 CNS; 10 µM unless noted 80.4% and 72.5% | SF-295 CNS; 10 µM unless noted 49.6% | SF-539 CNS; 10 µM unless noted 54.2% and 73.7% | UACC-257 melanoma; 10 µM unless noted 84.9% and 88.6% | M14 melanoma 96% and 92.1%

O=C(O)c1ccccc1N(CCO)CCCl
inactive: NCI-H23 lung; 10 µM unless noted 99% | NCI-H226 lung; 10 µM unless noted 102% | NCI-H322M lung; 10 µM unless noted 90.3% | HOP-62 NSCLC; 10 µM unless noted 95.1% | NCI-H460 lung; 10 µM unless noted 111% | HOP-92 NSCLC; 10 µM unless noted 79.3% | NCI-H522 lung; 10 µM unless noted 93.3% | A549/ATCC NSCLC; 10 µM unless noted 98.1% | 786-0 renal; 10 µM unless noted 107% | COLO 205 colon 100% | DU-145 prostate; 10 µM unless noted 103% | K-562 leukemia; 10 µM unless noted 100% | MALME-3M melanoma; 10 µM unless noted 87.1% | MDA-MB-231 breast; 10 µM unless noted 112% | RXF 393 renal; 10 µM unless noted 102% | SF-268 CNS; 10 µM unless noted 103% | SF-295 CNS; 10 µM unless noted 99.8% | SF-539 CNS; 10 µM unless noted 84.6% | UACC-257 melanoma; 10 µM unless noted 99% | M14 melanoma 96%

O=C(O)CCCc1ccc(N(CCCl)CCCl)cc1
inactive: NCI-H23 lung; 10 µM 102% and 79.4% | NCI-H23 lung; 75 µM 23.1% | NCI-H226 lung; 10 µM 78.7% and 88.2% | NCI-H226 lung; 75 µM 61.2% | NCI-H322M lung; 10 µM 98.7% and 112% | NCI-H322M lung; 75 µM 91.9% | HOP-62 NSCLC; 10 µM 90.1% and 91.6% | HOP-62 NSCLC; 75 µM 35% | NCI-H460 lung; 10 µM 86.6% and 54.5% | NCI-H460 lung; 75 µM 21% | HOP-92 NSCLC; 10 µM 95.3% and 40.2% | HOP-92 NSCLC; 75 µM 14.6% | NCI-H522 lung; 10 µM 87.2% and 59.6% | A549/ATCC NSCLC; 10 µM 89.2% | A549/ATCC NSCLC; 75 µM 46.1% | 786-0 renal; 10 µM 98.4% and 86.1% | DU-145 prostate; 10 µM 111% and 98.7% | K-562 leukemia; 10 µM 103% and 58.3% | K-562 leukemia; 75 µM 31.8% | MALME-3M melanoma; 10 µM 98.7% and 88.9% | MALME-3M melanoma; 75 µM 43% | MDA-MB-231 breast; 10 µM 99.4% and 104% | MDA-MB-231 breast; 75 µM 93.5% | RXF 393 renal; 10 µM 106% and 87.8% | RXF 393 renal; 75 µM 12% | SF-268 CNS; 10 µM 87.6% and 69.9% | SF-268 CNS; 75 µM 34% | SF-295 CNS; 10 µM 100% and 78.8% | SF-295 CNS; 75 µM 13.4% | SF-539 CNS; 10 µM 87.8% and 72.3% | UACC-257 melanoma; 10 µM 104% and 73.4% | UACC-257 melanoma; 75 µM 28.9% | M14 melanoma 93.3% and 97.1%
active: NCI-H522 lung; 75 µM 0.62% | 786-0 renal; 75 µM 9.49% | DU-145 prostate; 75 µM -5.07% | SF-539 CNS; 75 µM -40.7%

C[C@]12CCc3sc(Nc4ccc(O)cc4)nc3C1=CC[C@@H]1[C@@H]2CC[C@]2(C)C(=O)CC[C@@H]12
active: NCI-H522 lung; 10 µM unless noted -55.2% | 786-0 renal; 10 µM unless noted -3.03% | RXF 393 renal; 10 µM unless noted -16.2% | SF-539 CNS; 10 µM unless noted -3.84%
inactive: NCI-H23 lung; 10 µM unless noted 70.2% | NCI-H226 lung; 10 µM unless noted 103% | NCI-H322M lung; 10 µM unless noted 93.4% | HOP-62 NSCLC; 10 µM unless noted 92.7% | NCI-H460 lung; 10 µM unless noted 65.6% | HOP-92 NSCLC; 10 µM unless noted 126% | A549/ATCC NSCLC; 10 µM unless noted 79.3% | COLO 205 colon 38.5% | DU-145 prostate; 10 µM unless noted 10.4% | K-562 leukemia; 10 µM unless noted 10.8% | MALME-3M melanoma; 10 µM unless noted 29.7% | MDA-MB-231 breast; 10 µM unless noted 35.3% | SF-268 CNS; 10 µM unless noted 58.3% | SF-295 CNS; 10 µM unless noted 52.5% | UACC-257 melanoma; 10 µM unless noted 73.4% | M14 melanoma 58.1%

Oc1ccc(O)c(Cl)c1
active: NCI-H522 lung; 10 µM unless noted -92.2% and -1.35%
inactive: NCI-H23 lung; 10 µM unless noted 96.2% and 88.3% | NCI-H226 lung; 10 µM unless noted 94.5% and 98.5% | NCI-H322M lung; 10 µM unless noted 109% and 98.2% | HOP-62 NSCLC; 10 µM unless noted 109% | NCI-H460 lung; 10 µM unless noted 99.7% and 102% | HOP-92 NSCLC; 10 µM unless noted 87.6% and 102% | A549/ATCC NSCLC; 10 µM unless noted 92.5% and 111% | 786-0 renal; 10 µM unless noted 108% and 112% | COLO 205 colon 109% and 99.8% | DU-145 prostate; 10 µM unless noted 103% | K-562 leukemia; 10 µM unless noted 89.1% and 94.8% | MALME-3M melanoma; 10 µM unless noted 106% and 103% | MDA-MB-231 breast; 10 µM unless noted 67.3% and 101% | RXF 393 renal; 10 µM unless noted 93% and 113% | SF-268 CNS; 10 µM unless noted 96% and 100% | SF-295 CNS; 10 µM unless noted 103% and 118% | SF-539 CNS; 10 µM unless noted 84.4% and 102% | UACC-257 melanoma; 10 µM unless noted 88.1% and 102% | M14 melanoma 95.7% and 104%
